Measured values reported in PubChem BioAssay AID1347426 (Functional Genomics Laboratory (NCATS/FGL), 2020).
In all, about 31,000 sequences went through this assay and about 1,400 (4.5%) were called active. Only a selection was taken, and actives are over-represented in it overall. A number with no mark means an inactive call.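 Rule for the calls: active = median seed-adjusted z-score above 1 or below -1; inactive = the rest.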

Assay: Novel Modifiers of Survival Motor Neuron (SMN) Protein: Gene Identification via Genome-wide siRNA Screen;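 note: luminescence tracks full-length SMN protein made from the SMN2 reporter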
Details: HEK293T SMN2-luciferase reporter, siRNA knockdown, 72 h; actives lie on both sides
Method in brief: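 HEK293T cells stably carrying an SMN2 promoter/splicing cassette–luciferase reporter were reverse-transfected with 1 pmol siRNA per well (druggable-genome library, 3 siRNAs per gene) and grown 72 h at 37 °C. Luminescence, normalized to negative-control siRNA and log10-transformed, was scored as MAD.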
In the case of GGGUUUAACUGGGAACUCUTT against GALNT8, the median seed-adjusted z-score is reported as -0.283. Sequence CCAGGUGAAAUGUCAACUATT against HERC5 has a median seed-adjusted z-score of -0.422. With GUGAUACUGUCAAAGGUCATT against ATF2 the median seed-adjusted z-score was 0.424. Work on CGACUGGAUGUAUAAGCAUTT against TGIF2LX yielded a median seed-adjusted z-score of -0.568. In the case of UGAGAGCUCUAGAUAUGAATT against ZNF768, the median seed-adjusted z-score is reported as 0.169. In the case of GGGCAGAAUUGGAAUGCGATT against CNTNAP4, the median seed-adjusted z-score is reported as -0.414. GCAGUACAGUGAAUGCCGATT against AKAP8 gave a median seed-adjusted z-score of -0.252. With CAUUGAAACUGAUAAACCATT against ARCN1 the median seed-adjusted z-score was -1.25 (active). Sequence CAGAACCUGUUGUAGAAAATT against GSPT2 has a median seed-adjusted z-score of 0.846. For GGCACUAUUUCCAAUGGAATT against ADAMTS12, the median seed-adjusted z-score was -0.0721. CAGCUUCAGGAGAAUGAAATT against PPP1CC gave a median seed-adjusted z-score of -0.344. With CUAUGUACCGCUUCACUGATT against MMP9 the median seed-adjusted z-score was -1.15 (active). Work on CAAGAACGUGUACAAGUUUTT against RPN2 yielded a median seed-adjusted z-score of -0.217. Work on GGUGGAACUUUUAAUCAAATT against GABPB2 yielded a median seed-adjusted z-score of 0.441. CAAUACGAUUGGGACAUUATT against UXS1 showed a median seed-adjusted z-score of 0.25. For CCACUGAAUAUGUGCAGAATT against FBP2, the median seed-adjusted z-score was 0. Sequence GCACUCCCAAGAUUGAUAATT against RBPJ has a median seed-adjusted z-score of -0.452. Sequence AGAUCGACAAGAUGCAAGATT against FOXN1 has a median seed-adjusted z-score of 0.226. With AUAAAUACCUCGGACAUUATT against EIF1AX the median seed-adjusted z-score was 0.878. CGUGGGUAAUGAUGCGGAATT against TOM1 showed a median seed-adjusted z-score of 0.774. Sequence GGUUGUUGCUGAUAGAGAATT against DPH5 has a median seed-adjusted z-score of 0. CAUGUUCACUGCUACCGAUTT against LPP showed a median seed-adjusted z-score of -0.103. In the case of GGGACUCUGUAUUCCCUCUTT against WFDC2, the median seed-adjusted z-score is reported as -0.466. Work on GGAUUUCGAUUGCAUCAUUTT against LGI1 yielded a median seed-adjusted z-score of -0.19. Work on CAUACGAGGUAUUAUCAAATT against DNAJB7 yielded a median seed-adjusted z-score of 0.684. In the case of GGCGUACGGUGAGAACAUUTT against ATP1B1, the median seed-adjusted z-score is reported as 0.971. With CGCCUUAUACUUUACCAAATT against MGC16703 the median seed-adjusted z-score was 0.55. ACUUUGCUCCUACUAUUCATT against NEGR1 gave a median seed-adjusted z-score of 0.194. In the case of CAAAGGACCCAAUAGAAUUTT against GUCY2F, the median seed-adjusted z-score is reported as 0.188. With CGACCAUCAUGGAAAACAUTT against ABCB8 the median seed-adjusted z-score was -0.558. In the case of GAAACAAAGUCUUAAUAUUTT against ATP1A4, the median seed-adjusted z-score is reported as 0.116. For GAAUGGAAGAUUUCACCUUTT against SNAPC3, the median seed-adjusted z-score was -1.72 (active). GGAUGAUUUAGAAUUGUCATT against ATP6V0C showed a median seed-adjusted z-score of -0.389. Work on CAUGCUCGUGGGUAACAAATT against RAB25 yielded a median seed-adjusted z-score of -0.04. For CUACAAGCAUCGAUAGUAATT against EIF4G3, the median seed-adjusted z-score was -0.0562. With GCAAGAUUAGACAUACUGATT against PSMC6 the median seed-adjusted z-score was -0.578. In the case of CAAUCAUGUCGAGAAAUAATT against TGIF2LX, the median seed-adjusted z-score is reported as -0.568. Work on CCAUGCUCCAGUUAUCUUUTT against SLC10A6 yielded a median seed-adjusted z-score of -0.803. In the case of GCACAGAUAUCCUCGUGUATT against ARL11, the median seed-adjusted z-score is reported as 1 (active). In the case of GGAUAUCAACUUAUUAGAUTT against XPO1, the median seed-adjusted z-score is reported as 1.12 (active). For CAGGUGCUUCGUUUCCUGATT against ARHGAP1, the median seed-adjusted z-score was -1.14 (active). For GCUUUACAACAAUCACAUATT against AMIGO2, the median seed-adjusted z-score was -0.258. For CAGUGUCCAUGUACCUCUUTT against SLC37A4, the median seed-adjusted z-score was -0.00202. In the case of CCACCGAUUUGAUCCCAAATT against NAPSA, the median seed-adjusted z-score is reported as -0.336. With GCAGUGAUCUAGUCUCUUUTT against GLRX the median seed-adjusted z-score was -0.0561. In the case of CGGACAUUCGUGCAAAGAATT against PRPF6, the median seed-adjusted z-score is reported as -1.06 (active). With CAAUAAGGCUCAUGCACAATT against GNAQ the median seed-adjusted z-score was -1.23 (active). With GGCUAUUAACCGAAGCAAATT against TSPAN31 the median seed-adjusted z-score was -1.13 (active). Sequence GAGCAUUAUGUUACACCAATT against TTC6 has a median seed-adjusted z-score of 0.234. Sequence GGGUACCGAGGAUCGCUUUTT against LAMA5 has a median seed-adjusted z-score of 0.229. In the case of CGAGCAAUUUAGAGACUUATT against PCDHGA3, the median seed-adjusted z-score is reported as 0.27. With CCUCAUCCCUGUUACAACATT against JAG1 the median seed-adjusted z-score was -0.32. For CCACCAAUCACGAACCUAATT against IL3RA, the median seed-adjusted z-score was -0.951. Sequence GCUUUGUGGUGUGGAGUAUTT against LTB4R has a median seed-adjusted z-score of 0.498. Work on CAUUAGAUCUGUGAUUAGATT against MCOLN3 yielded a median seed-adjusted z-score of -0.09. GAAGGAAUGAAAUCCGGAATT against TRIM8 showed a median seed-adjusted z-score of -0.296. Sequence CGGCUUGAAUUUGAUCUAUTT against AASDHPPT has a median seed-adjusted z-score of 0.64. CCAGAUCAGUCCUAGCUUATT against GLIS3 gave a median seed-adjusted z-score of -0.00906. In the case of GGCUAAUACUGGAAUUGCUTT against SLC38A2, the median seed-adjusted z-score is reported as -1.04 (active). With GCAAGGCGGUGUUUAUGGATT against DLX1 the median seed-adjusted z-score was 0.0356. In the case of GCAUGCUGUUAGCCGAUAATT against TOMM70A, the median seed-adjusted z-score is reported as 0.0717. With CUAUGGACUUCAUCGCUUUTT against EEF1E1 the median seed-adjusted z-score was -1.45 (active). Sequence CUUUCCGUGUGAAAUCAAATT against ZNF761 has a median seed-adjusted z-score of 0.291. For GCCGUUUGACCAUACAUUATT against SNTB1, the median seed-adjusted z-score was 0.488. For GGGACAUGGGAAUGCAAUATT against MSR1, the median seed-adjusted z-score was 0.0743. Work on CCAUCUAUGAGGCGGGAAATT against MFI2 yielded a median seed-adjusted z-score of 0.365. CAAUAGGAUUGGUCACCAATT against PNPT1 gave a median seed-adjusted z-score of 0.0729. With GCAGUACUCUGCUACCUGATT against IL22RA1 the median seed-adjusted z-score was -1.14 (active). GCUAUAAGCCGAUAGUAGATT against 11-Sep showed a median seed-adjusted z-score of -0.245. In the case of GCCUAUUCAUCGGAAGGUATT against SENP2, the median seed-adjusted z-score is reported as 0. For GAGUCAGGACAAGAAGAUUTT against PHPT1, the median seed-adjusted z-score was 1.27 (active). In the case of CCUCAACUCGUGAAGAAGATT against GPRC5A, the median seed-adjusted z-score is reported as -0.56. Work on GGAUGGGAACAACCCUGCATT against HMGN4 yielded a median seed-adjusted z-score of -0.0471. In the case of GCUGUGAAAUUGUUUCGAATT against IREB2, the median seed-adjusted z-score is reported as 0. Sequence GCGAAUCCAGGAUCAAGAATT against TRIP4 has a median seed-adjusted z-score of -0.0385. In the case of GGAUUCACACGGGAAUUAATT against ZNF649, the median seed-adjusted z-score is reported as 0.259. In the case of GGUGUGAACUGCGAAGUGATT against NOTCH3, the median seed-adjusted z-score is reported as 0.395. For GGCAAGUGCUUCACUCAAATT against ZNF665, the median seed-adjusted z-score was 1.13 (active). Sequence GCGUUGACCAAGACUCAUATT against TP53BP2 has a median seed-adjusted z-score of 0.157. For CGGUAUGCCUGUGACGACATT against FCER2, the median seed-adjusted z-score was -1.75 (active). In the case of GGAGAAGAUACAAAGCGCATT against MED21, the median seed-adjusted z-score is reported as -1.3 (active). Sequence CUCUGGGAGUCACGACUUUTT against GPR37L1 has a median seed-adjusted z-score of -0.0348. Work on GAAUAUCGGCAGAGAGAUATT against RNF12 yielded a median seed-adjusted z-score of 0.29. For CCAUCAAGCUCUACAAGGATT against TOP3B, the median seed-adjusted z-score was -1.11 (active). For GUGUGGAUCUGUGGACUCATT against CRB2, the median seed-adjusted z-score was 0. GAUUCUUCCCGGCAUCAUATT against GUCY1A3 showed a median seed-adjusted z-score of 0.187. With GAAGAUGACAUGUACCGUATT against XPA the median seed-adjusted z-score was 2.03 (active). In the case of GGACAUGUUCUACUCUUCATT against LRP5, the median seed-adjusted z-score is reported as -1 (active). ACAACUUCCUGGUCGCUGATT against GPR62 showed a median seed-adjusted z-score of 0.0306. With CAUCUUAUCUACAUCUUAUTT against KCNK18 the median seed-adjusted z-score was 0.115. For CACCUGCUAUGUUACGGGATT against BAT2, the median seed-adjusted z-score was 0.0889. For ACUUAGCACUUUAUAUUUATT against DUSP2, the median seed-adjusted z-score was 0.576. For CCGUGAUCGUGAAGCUAGATT against PKD2, the median seed-adjusted z-score was 0.219. GAGCUGACUUCGGAACUAATT against LCN2 showed a median seed-adjusted z-score of 0.123. With GAUCCGCACGGACUGCUUUTT against ACVRL1 the median seed-adjusted z-score was -0.361. With CAUGAGAUACGAUACACUATT against TRMT6 the median seed-adjusted z-score was 0.069. Sequence CCCUCUACCUCGUCCGAAUTT against SIRPA has a median seed-adjusted z-score of -0.153. Work on AGACCACCAAGGUUUCUUUTT against KCNH6 yielded a median seed-adjusted z-score of 0.424. With CAAUGAAUUUUUCCGAAGATT against ITGA10 the median seed-adjusted z-score was 0.378. ACAUUGAACGUCCCACGUATT against TUBA3E gave a median seed-adjusted z-score of -0.35. Work on GCAACUACGUUGACUUCUATT against CTNND2 yielded a median seed-adjusted z-score of -0.0491. CAAGAUCUCAAGAAAUUCATT against CDK2 gave a median seed-adjusted z-score of -0.347. For CUGUACAACGUCAACCUCATT against SCNN1D, the median seed-adjusted z-score was -1.8 (active). Work on CUAUAACUGUUCGUGCUUATT against USP47 yielded a median seed-adjusted z-score of 0.3. For CGUUCGGAAUAACUGAAAUTT against GNG7, the median seed-adjusted z-score was -0.205. In the case of GACAGUUUCCCUACAAGAATT against MAP2K7, the median seed-adjusted z-score is reported as -0.772. With GCUGGGCCGAGUACCUUAATT against PDX1 the median seed-adjusted z-score was 0. GCUUUUGCAUGGAUGUGCATT against ELTD1 gave a median seed-adjusted z-score of 0.387.
